Source: ChEMBL document CHEMBL3433997, “St. Jude Leishmania screening dataset” (2016)

The compounds below were run against Hexose transporter 1 (Plasmodium falciparum) (UniProt O97467) (assay: ST_JUDE_LEISH: Cytotoxicity at 2uM final concentration against transgenic Leishmania Mexicana promastigotes LmPfHT that are glucose transport deficient and complemented with the Plasmodium falciparum hexose transporter. Activity is measured by DNA content using SYBR green in vitro).
Type: functional

Compound | inhibition [%]
Cc1cc(N[C@@H](CC(C)C)C(=O)Nc2ccccc2)nc(NCCc2ccc(F)cc2)n1 | 1.97
CC(C)CC(=O)N(Cc1ccc(-c2ccc(CNC3Cc4ccccc4C3)cc2)cc1)C1CCNCC1 | 5.79
CC1CCCN(c2ccc(NC(=O)c3cccs3)cc2[N+](=O)[O-])C1 (stereo not given) | 1.19
Oc1ccc(CCNCCCCCCNCCc2ccc(Cl)c3ccccc23)cc1O | -2.07
COc1cc(OC)cc(-c2nc3ccc(OCCN(C)C)c(C#N)c3[nH]2)c1 | 4.09
c1ccc2c(NCCc3c[nH]cn3)c3ccccc3nc2c1 | 4.05
CN1CCN(c2ccnc3ccc(NC(=O)Cc4ccc(-c5ccncc5)c5ccccc45)cc23)CC1 | 0.37
CC(C)(C)c1ccc(CN2CCC(NC(=O)c3ccc(-c4cccc(C(F)(F)F)c4)s3)CC2)cc1 | -0.78
CCC(C)CC(=O)Nc1ccc(OC)c(S(=O)(=O)N[C@@H]2CCN(C#N)C2)c1 (stereo not given in full) | -0.4
O=[N+]([O-])c1cccc(NC(=S)N2CCCN(Cc3ccc(F)cc3F)CC2)c1 | 1
COc1ccc(-n2ccnc2SCC(=O)Nc2cc(C(F)(F)F)ccc2Cl)c(OC)c1 | 11.2
Cc1nc2nc(N)nc(N)c2c(C)c1Cc1ccccc1I | 8.12
COc1cc(CNC[C@@H](O)[C@H](Cc2ccccc2)NC(=O)c2cc(C3CCCC3)cc(N3CCCC3=O)c2)cc(OC)c1 | 5.82
CCNc1cc(C(=O)N[C@@H](Cc2ccccc2)[C@H](O)CN[C@H](C)C(C)(C)C)cc(N2CCCCS2(=O)=O)c1 | 1.95
N=C1NC(c2ccccc2)(c2ccccc2)C(=O)N1C1CCCCC1 | 3.28
Cn1cc(Br)c(-c2cccc(Nc3ccnc4cc(-c5nccs5)ccc34)c2)n1 | 2.34
Cn1cncc1CNCc1ccc(-c2cccc(-c3nc4ccccc4[nH]3)c2)cc1 | -1.22
O=C(Cn1c(SCc2cccc(F)c2F)cc(=O)c2ccccc21)N(CCc1c[nH]cn1)Cc1ccc(-c2ccc(C(F)(F)F)cc2)cc1 | 5.15
COc1cccc2cc(C(=O)N[C@@H](CC(C)C)C(=O)N[C@H](/C=N/NC(=O)OC(C)(C)C)CC(=O)OC(C)(C)C)oc12 | 6.98
COc1ccc(CCN2CCC(Nc3nc4ccccc4n3CCc3ccc(OC)cc3)CC2)cc1 | -1.39
NC(=O)c1ccccc1OCC(=O)Nc1cccc(-c2ccc(-c3nc4ccccc4[nH]3)cc2)c1 | 6.11
O=C(Nc1ccccc1)Nc1ccc(-n2ccc(C(F)(F)F)n2)cc1 | 2.63
Cc1cc(C)n2nc(C(=O)Nc3cc(C(F)(F)F)ccc3N3CCOCC3)nc2n1 | 2.82
O=C(Nc1cccc(C(F)(F)F)c1)NC1CCN(c2ccnc3cc(Cl)ccc23)CC1 | 1.64
Cc1cnc(Nc2ccccc2)nc1N[C@@H](CCCN)C(=O)Nc1ccccc1 | -0.2

The compounds below were run against Glucose transporter (Leishmania mexicana) (UniProt O61059) (assay: ST_JUDE_LEISH: Cytotoxicity at 2uM final concentration against transgenic Leishmania Mexicana promastigotes LmGT2 that are glucose transport deficient and complemented with the L. Mexicana glucose transporter 2. Activity is measured by DNA content using SYBR green in vitro).
Type: functional

Compound | inhibition [%]
Cc1nc(C)c(-c2ccc(S(=O)(=O)c3ccc(Cl)cc3)cc2)c(O)c1Cl | 7.16
CCCN(CC1CC1)c1ncc(-c2cccc(CNCCC3CCCN3C)c2)cn1 (stereo not given) | 104
CCN1CCN(CCCNc2c3ccccc3nc3ccccc23)CC1 | 39.1
CCCCCC(=O)NCC(NCCCNc1cc(=O)c2ccccc2[nH]1)c1cc(Br)cc(Br)c1 (stereo not given) | 5.39
CCCC1N=C(N)N=C(N)N1c1cccc([N+](=O)[O-])c1 (stereo not given) | 0.75
Cc1cccc2nc(-c3ccc(-c4ccc(NC(=O)c5cncn5C)cc4)s3)[nH]c12 | 7.26
CNC(=O)COC(=O)c1c2c(nc3ccccc13)C(=Cc1ccc3c(c1)OCO3)CCC2 | 0.04
COc1ccc2nccc([C@@H](O)CN3CCC(NCc4ccc5c(c4)NC(=O)CS5)CC3)c2c1 | -0.16
Cc1ccc2nc(-c3ccc(C(=O)NC4CCN(Cc5ccccc5)CC4)cc3)[nH]c2c1C | 0.84
COc1cc2nc(N3CCC(CNC(=O)c4ccc(C(C)=O)cc4)CC3)nc(N)c2cc1OC | 3.9
O=C(Nc1cc(Cl)cc(Cl)c1)Nc1ccccc1C(=O)NC1CCCCC1 | 0.23
O=C(OCc1ccccn1)c1nc2ccccc2[nH]1 | 0.92
Cc1cccc(Cl)c1Nc1nnc(-c2cccc(C(=O)NC[C@@H]3CC[C@H]4C[C@@H]3C4(C)C)c2)o1 | 6.65
C[C@H](NC(=O)C1CCCC1)C(=O)Nc1ccc(-c2ccc(-c3nc4cc(C(F)(F)F)ccc4[nH]3)cc2)cc1 | -1.28
COc1ccc2nccc([C@@H](O)CN3CCC(NCc4nc5c(cc4F)SCC(=O)N5)C(F)C3)c2c1 (stereo not given in full) | 4.51
Cc1cc(N[C@@H](CC(C)C)C(=O)Nc2ccccc2)nc(NCCc2ccc(F)cc2)n1 | 1.72
CC(C)CC(=O)N(Cc1ccc(-c2ccc(CNC3Cc4ccccc4C3)cc2)cc1)C1CCNCC1 | 10.6
CC1CCCN(c2ccc(NC(=O)c3cccs3)cc2[N+](=O)[O-])C1 (stereo not given) | -1.43
Oc1ccc(CCNCCCCCCNCCc2ccc(Cl)c3ccccc23)cc1O | -2.9
COc1cc(OC)cc(-c2nc3ccc(OCCN(C)C)c(C#N)c3[nH]2)c1 | 2.21

Compound | inhibition [%]
c1ccc2c(NCCc3c[nH]cn3)c3ccccc3nc2c1 | 2.23
CN1CCN(c2ccnc3ccc(NC(=O)Cc4ccc(-c5ccncc5)c5ccccc45)cc23)CC1 | -0.2
CC(C)(C)c1ccc(CN2CCC(NC(=O)c3ccc(-c4cccc(C(F)(F)F)c4)s3)CC2)cc1 | -5.64
CCC(C)CC(=O)Nc1ccc(OC)c(S(=O)(=O)N[C@@H]2CCN(C#N)C2)c1 (stereo not given in full) | -0.94
O=[N+]([O-])c1cccc(NC(=S)N2CCCN(Cc3ccc(F)cc3F)CC2)c1 | 0.66
COc1ccc(-n2ccnc2SCC(=O)Nc2cc(C(F)(F)F)ccc2Cl)c(OC)c1 | 7.95
Cc1nc2nc(N)nc(N)c2c(C)c1Cc1ccccc1I | 6.31
COc1cc(CNC[C@@H](O)[C@H](Cc2ccccc2)NC(=O)c2cc(C3CCCC3)cc(N3CCCC3=O)c2)cc(OC)c1 | -1.06
CCNc1cc(C(=O)N[C@@H](Cc2ccccc2)[C@H](O)CN[C@H](C)C(C)(C)C)cc(N2CCCCS2(=O)=O)c1 | 2.33
N=C1NC(c2ccccc2)(c2ccccc2)C(=O)N1C1CCCCC1 | 1.18
Cn1cc(Br)c(-c2cccc(Nc3ccnc4cc(-c5nccs5)ccc34)c2)n1 | 4.06
Cn1cncc1CNCc1ccc(-c2cccc(-c3nc4ccccc4[nH]3)c2)cc1 | -4.84
O=C(Cn1c(SCc2cccc(F)c2F)cc(=O)c2ccccc21)N(CCc1c[nH]cn1)Cc1ccc(-c2ccc(C(F)(F)F)cc2)cc1 | 2.52
COc1cccc2cc(C(=O)N[C@@H](CC(C)C)C(=O)N[C@H](/C=N/NC(=O)OC(C)(C)C)CC(=O)OC(C)(C)C)oc12 | 3.63
COc1ccc(CCN2CCC(Nc3nc4ccccc4n3CCc3ccc(OC)cc3)CC2)cc1 | 12.5
NC(=O)c1ccccc1OCC(=O)Nc1cccc(-c2ccc(-c3nc4ccccc4[nH]3)cc2)c1 | 2.43
O=C(Nc1ccccc1)Nc1ccc(-n2ccc(C(F)(F)F)n2)cc1 | -0.06
Cc1cc(C)n2nc(C(=O)Nc3cc(C(F)(F)F)ccc3N3CCOCC3)nc2n1 | 3.81
O=C(Nc1cccc(C(F)(F)F)c1)NC1CCN(c2ccnc3cc(Cl)ccc23)CC1 | -1.47
Cc1cnc(Nc2ccccc2)nc1N[C@@H](CCCN)C(=O)Nc1ccccc1 | -0.3
